Test results as given in ChEMBL document CHEMBL3988442, “University of Dundee, Small-Polar-MMV Screening Library” (2021).
Hit rate of the full screen: of about 48,000 compounds, about 13,000 (27%) showed an effect of 50% or more. The list shows a part of the results.

These compounds were tested on Wolbachia pipientis (assay: Anti-Wolbachia Cell-Based Screen). Details: 5 µM.
Type: functional
Design: scale not given: in the data most compounds retested in dose-response had high values

SMILES | Percent Effect
Cc1ccsc1CN(CCN(C)C)C(=O)c1ccc(C#N)nc1 | -1.147%
Cc1nc(C)n(CC2CN(CCc3ccccn3)CCO2)n1 (configuration not stated) | -80.6%
Cc1ccsc1C(=O)N1C[C@@H](C(=O)O)[C@H](C(C)C)C1 | 117.1%
NCCN1C(=O)CC[C@H]2CN(Cc3ccc4occc4c3)CC[C@H]21 | -1.233%
O=S(=O)(NCCc1nc(-c2cccnc2)n[nH]1)NCc1ccccc1 | -41.46%
Cc1nc(CNC(=O)NC2CCN(c3ncccn3)CC2)cs1 | 78.89%
CC(=O)N1CCOC(Cc2cccc(C(F)(F)F)c2)C1 (configuration not stated) | -10.28%
O=C1Nc2ccccc2CNC12CCN(CC1CCCC1)CC2 | 118.7%
Cc1ccc(N2CCc3sc(C(=O)NCCN4CCCC4)cc32)nn1 | 102.9%
CCN(CC)Cc1ccc(C(=O)N2CCCCC2Cn2cccn2)o1 (configuration not stated) | -4.824%
CC(Cc1ccccn1)N(C)C(=O)c1ncc[nH]1 (configuration not stated) | -16.95%
CCC(CNc1ncnc2oc(C)nc12)Cc1ccccc1 (configuration not stated) | -28.36%
CC1(C)CC1(C(=O)N1CC(c2cccnc2)C1)c1ccc(F)cc1 (configuration not stated) | -9.092%
CC(=O)Nc1ccsc1C(=O)Nc1cnc2n1CCCC2 | 1.629%
O=C(c1ccncc1F)N1CCc2ncnc(N3CCOCC3)c2CC1 | 22.92%
O=C(c1cnn[nH]1)N(Cc1ccncc1)CC1CCCO1 (configuration not stated) | -2.849%
COc1cc(NC(=O)NC2CCOCC2)ccc1N1CCOC1=O | -14.6%
Cc1cccc(CN2C[C@@H]3CCCO[C@@H]3[C@H](Nc3ccccn3)C2)n1 | 113.7%
Cc1cc(C2CCCN(Cc3ncc(C(C)C)o3)C2)n[nH]1 (configuration not stated) | 8.603%
Cc1ccc(CN2Cc3ccccc3O[C@]3(CC[C@H](CO)CC3)C2)s1.Cl | 116.6%
Cc1nc(CC(=O)N2c3ccccc3OCC2C)cs1 (configuration not stated) | -16.16%
Cc1nnc2n1CCN(C(=O)c1cc3cc(F)ccc3[nH]1)C2 | 87.27%
Cc1cc(C)n(CC2CCCCN2CC(=O)Nc2nnc(C)s2)n1 (configuration not stated) | -11.09%
CN(C)S(=O)(=O)N1CCCC(c2cccc(Cc3ccccc3F)n2)C1 (configuration not stated) | 93.31%
N#Cc1cccc(NC2CC(=O)N(Cc3ccccc3Cl)C2)n1 (configuration not stated) | -1.238%
Cc1noc(C)c1NS(=O)(=O)c1cc(Cl)c(Cl)c(C(=O)O)c1 | -2.046%

SMILES | Percent Effect
COCCNC(=O)CN(C)Cc1ccc(F)cc1Cl | 14.02%
O=C(c1cn2ccsc2n1)N1CCOCC(O)(CN2CCCC2)C1 (configuration not stated) | 6.26%
CCCn1nc(C)c(CN(CCN(C)C)Cc2ccccn2)c1C | 95.65%
OCC1CCCN1c1cc(NCCc2c[nH]c3ccccc23)ncn1 (configuration not stated) | 7.134%
OC1(CNCCc2nc3c(s2)CCCC3)CCNC1 (configuration not stated) | 87.02%
Cc1cnn(CC2CN(c3ncnc4ccsc34)CCO2)c1 (configuration not stated) | -19.26%
CCCNC(=O)C1CCCN(Cc2ccc(-n3cncn3)c(C)c2)C1 (configuration not stated) | 5.039%
CCN(CC)S(=O)(=O)N1CCC(c2nccn2Cc2ccccn2)CC1 | 1.2%
Nc1nc2nc(C3CCCN(C(=O)c4cscn4)C3)ccc2s1 (configuration not stated) | -1.798%
COc1cc(Cl)c(C)cc1NC(=O)CCNc1ccc(C#N)cn1 | -3.637%
COCCN(Cc1ccccc1)Cc1csc(-c2ncccn2)n1 | 9.824%
CC(C)c1nc(C2CCCN(c3nccc(C(F)(F)F)n3)C2)no1 (configuration not stated) | 4.176%
Cn1cccc1CN1CCC2(CCCN(C(=O)Cc3cccnc3)C2)C1 (configuration not stated) | 5.928%
CNS(=O)(=O)Cc1cccc(CNc2ccc(C#N)cn2)c1 | 5.411%
O=C1C(NCc2nnc3n2CCCC3)CCCN1c1cccc(F)c1 (configuration not stated) | -1.768%
CC(C)SCc1cccc(NC2CCN(C)C2=O)c1 (configuration not stated) | -2.094%
CC1=C(CCN2CC[C@@H](N3CCC(O)CC3)[C@H](O)C2)C(C)(C)CCC1 | -3.551%
COc1c(CNCc2ccc(C(=O)N(C)C(C)C)cc2)c(C)nn1C | 196.4%
O=C(c1ccco1)N1CCN(Cc2nc(C3CC3)no2)CC1 | -17.27%
COc1cc(Br)cc(CNC2CCCNC2=O)c1O (configuration not stated) | -10.61%
CCC(C)c1noc(C2CCN(C(=O)c3cccnc3)CC2)n1 (configuration not stated) | -14.35%
CC(=O)Nc1ccc2nc(-c3nccn3CCCN(C)C)ccc2c1 | 3.374%
Cc1cnn(CCNCCCOc2ccc3c(c2)OCO3)c1 | 2.747%
CC(C)N1CCC(NC(=O)NCCC(=O)NCc2ccccc2)C1 (configuration not stated) | -0.958%
CCn1cc(C(=O)NCC(C)(CC)N2CCOCC2)c2ccccc21 (configuration not stated) | 6.626%
CC(C)SCC(=O)NCc1cc2n(n1)CCCN(C1CCCCC1)C2 | 96.57%

SMILES | Percent Effect
Cc1ccc(C(=O)NCCCn2cncn2)c(=O)[nH]1 | 0.33%
CN(Cc1ccc2c(c1)OCO2)Cc1nc(Cc2ccccc2)no1 | -7.147%
CC1(C)OCC(CNC(=O)c2cnn(-c3ccc(Cl)cc3)c2N)O1 (configuration not stated) | -2.312%
CC[C@@H](CO)Nc1cc(-c2cn[nH]c2)ncn1 | 98.52%
CCC(=O)N1CCN(c2ccc(C(=O)OC)cc2)CC1C (configuration not stated) | -6.169%
CCn1ncc2c1CCCC2NCC1=Cc2ccccc2OC1 (configuration not stated) | -5.815%
Cc1nn(C)c(Cl)c1C1CCCN1C(=O)c1ccc(N(C)C)nn1 (configuration not stated) | -10.16%
Cc1cnc(N2CCC3(CC2)CC3CN(C)Cc2cccnc2)nc1.O=C(O)C(F)(F)F.O=C(O)C(F)(F)F (configuration not stated) | 2.289%
O=C(NCCn1ccnc1)N1CCCC1c1ccsc1 (configuration not stated) | 8.592%
C1CCC(CN2Cc3nnn(CC4CC4)c3C(COCC3CC3)C2)C1.O=C(O)C(F)(F)F (configuration not stated) | 107.6%
CCCn1[nH]cc/c1=N\C(=O)CN1CCc2c(nc(C(C)C)n2C)C1 | -3.864%
O=C1NCCCC[C@@H]1Nc1ccc(-c2nc(C3CC3)no2)cn1 | -3.27%
CO[C@H]1CC[C@H]2[C@H]1OCCN2CCOCc1ccccc1.O=C(O)C(F)(F)F | -1.824%
Cc1ccnc(N2CCC(C(N)=O)CC2)n1 | 120.1%
CCN(CC)Cc1cn2c(n1)CN(Cc1c(C)noc1C)CC2.O=C(O)C(F)(F)F.O=C(O)C(F)(F)F | 104%
CN(C)c1cc(CNC(=O)c2cnccn2)ccn1 | 139.9%
CC(C)N1CCC(c2nccnc2Nc2cnccn2)CC1 | 128.3%
O=C(Cn1nc2ccccc2n1)N1CCCC(O)(CO)C1 (configuration not stated) | -10.36%
CCNc1cc2c(nn1)CCN(C(=O)Cc1c(C)nn(C)c1C)C2 | 126.1%
Cc1nc(N2CCN3CCCCC3C2)nc2cc(S(C)(=O)=O)ccc12 (configuration not stated) | -5.317%
Cc1ccsc1C(=O)Nc1cnn(CC(=O)NC2CCCC2)c1 | 2.464%
CCC(CC)NC(=O)c1ccc2c(c1)C(c1nc[nH]n1)CN2S(C)(=O)=O (configuration not stated) | -0.8083%
CCCS(=O)(=O)N[C@H]1CN(c2ncccc2C(N)=O)C[C@@H]1C(C)C | -5.813%
COCc1cncc2c1CCN(C(=O)c1ccc(C)o1)C2 | -6.966%
CC(C)N1CCC(CC(=O)N2CCCCC2CCn2cccn2)CC1 (configuration not stated) | 17.49%
CC(C)C(NC(=O)Cn1nc2c(cc1=O)CCCC2)C(=O)O (configuration not stated) | 113%

SMILES | Percent Effect
O=C(Cn1nnn(-c2cccs2)c1=O)N(CC1CCOC1)C1CC1 (configuration not stated) | -6.322%
CN(Cc1cnn(C)c1)C(=O)NC1CCN(Cc2ccccn2)CC1 | -4.519%
CCC(=O)NC1CCN(c2cccc(CC)c2)CC1 | -2.51%
CC(C)N(C)S(=O)(=O)c1ccc2c(c1)CCN(C(=O)c1ccccn1)C2 | 85.52%
Cc1noc(C)c1CNC(=O)N1CCC(NS(C)(=O)=O)CC1 | -20.1%
CC1CCN(c2nccn3c(=O)[nH]nc23)CC1 | 109.7%
CC(C)NC(=O)N1CC[C@@H](N(C)C)[C@@H]1Cc1ccncc1.O=C(O)C(F)(F)F.O=C(O)C(F)(F)F | -7.431%
Cc1cn2c(=O)c(-c3ccnc(NC4CCOCC4)n3)cnc2s1 | 101.9%
O=C(CN1CCCC(c2ccn[nH]2)C1)Nc1nc2c(s1)CCCC2 (configuration not stated) | 3.48%
CN(C)CCCC(=O)NC1CC(C)(C)Cc2nc(C(C)(C)C)ncc21 (configuration not stated) | 112.6%
O=C(c1cc2c([nH]c1=O)CCC2)N1CCCC1c1ccccn1 (configuration not stated) | -3.505%
CCN1CCN(C2CCN(Cc3nnc(C(C)C)o3)CC2)C1=O | 147.9%
COC[C@]1(O)CCN(Cc2c[nH]c(CC3CCCC3)n2)CC1(C)C | 12.99%
CC(NCc1ccncc1)c1ccc(N2CCN(C)CC2)c(F)c1.Cl (configuration not stated) | 1.312%
Cn1c(CCNC(=O)CC[C@@H]2CCCN3CCCC[C@H]23)n[nH]c1=O | -0.3828%
CCN(C)c1ncnc2c1CCN(Cc1ccc(OC)cc1)CC2.O=C(O)C(F)(F)F.O=C(O)C(F)(F)F | -7.101%
Cc1cc(C)cc(NS(=O)(=O)c2cc3c(c(C(=O)O)c2)OCCO3)c1 | 6.571%
COC(=O)N1CCC(NC(=O)N2CCCC2c2ccsc2)CC1 (configuration not stated) | 22.17%
Cc1nc2n(n1)CC(NCc1ccccc1OCC(=O)N(C)C)CC2 (configuration not stated) | 1.473%
CC(C)C(=O)NC1CC2(CCN(CC(=O)N(C)C)CC2)c2ccccc21.O=C(O)C(F)(F)F (configuration not stated) | 105.8%
CC(C)c1cnc(CN2CCCC(c3cc(C(N)=O)[nH]n3)C2)o1 (configuration not stated) | 94.99%
CCN(CC)C1CCN(C(=O)NCc2nncn2CC)CC1 | 7.856%
CCN(CC)C(=O)CCNC(=O)c1ccccc1N1CCOCC1 | -16.45%
CCn1cc(Cn2cc(Cl)c(N)n2)c(C)n1 | 11.61%
